Laboratory results from PubChem BioAssay (NCATS).
“And” between values parts separate entries of the source, which are not always exact repeats. Equal values may be shown once. Results filed as inconclusive are left out. Where a call stands in place of a potency, no number is given. Values without a mark were called inactive. The source made the active and inactive calls. The call rests on the fitted dose curve; in most records, active means well fitted curve in the direction sought with a large enough effect; inconclusive means small, poorly fitted or top-dose-only effect, or another doubt; inactive means no such curve, though single readings can be large; an effect the other way counts as inactive or inconclusive. Square brackets hold non-standard residues; d marks the D form. Peptide text beside a SMILES is read from it. pGlu = O=C1CC[C@@H](C(=O)O)N1; Thz = O=C(O)[C@@H]1CSCN1

How the values were obtained:
[1] = molecular target: Cellular tumor antigen p53 (Homo sapiens) (UniProt P04637); test: Primary qHTS for small molecule compounds that upregulate eGFP-tagged delta133p53alpha (in N-terminal) cells. (AID 2060322); conditions: NCI-H358 eGFP-delta133p53alpha fluorescence, 24 h; activation: hits give high values; further: nearly all actives have a fitted effect of over 75% in size; further: potency means the concentration at half of the fitted maximal effect; on activation: series mostly up to about 56 µM
Outline: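 NCI-H358 cells pre-induced 24 h with 10 ng/ml doxycycline to express N-terminal eGFP-delta133p53alpha, then dosed 24 h at 37C without doxycycline; fixed, Hoechst-stained, GFP intensity by laser scanning cytometry, normalized to DMSO (0%) and 57.5 uM 5-azacytidine (100%).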

[2] = molecular target: Aldehyde dehydrogenase, mitochondrial (Homo sapiens) (UniProt P05091); test: qHTS for Inhibitors of the Aldehyde Dehydrogenase Family (ALDH2) Primary screen (AID 2061308); further: nearly all actives have a fitted effect of over 55% in size
[3] = molecular target: Retinaldehyde dehydrogenase 3 (Homo sapiens) (UniProt P47895); test: qHTS for Inhibitors of the Aldehyde Dehydrogenase Family (ALDH1A3) Validation screen (AID 2061312); further: nearly all actives have a fitted effect of over 45% in size; further: potency means the concentration at half of the fitted maximal effect
[4] = molecular target: Retinaldehyde dehydrogenase 3 (Homo sapiens) (UniProt P47895); test: qHTS for Inhibitors of the Aldehyde Dehydrogenase Family (ALDH1A3) Primary screen (AID 2061315)

Sequence of Cellular tumor antigen p53 (Homo sapiens) (P04637 whole entry, looked up): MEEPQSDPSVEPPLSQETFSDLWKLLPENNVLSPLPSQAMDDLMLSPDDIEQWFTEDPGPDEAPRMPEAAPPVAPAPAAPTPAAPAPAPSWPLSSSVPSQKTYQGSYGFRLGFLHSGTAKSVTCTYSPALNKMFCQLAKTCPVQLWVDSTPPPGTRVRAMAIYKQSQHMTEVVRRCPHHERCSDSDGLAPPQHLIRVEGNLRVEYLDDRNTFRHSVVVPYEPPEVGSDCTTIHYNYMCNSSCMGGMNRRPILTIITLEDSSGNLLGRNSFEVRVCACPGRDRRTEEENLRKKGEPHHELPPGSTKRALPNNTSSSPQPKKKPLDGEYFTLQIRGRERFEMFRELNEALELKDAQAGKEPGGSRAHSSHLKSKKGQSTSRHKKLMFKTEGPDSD

Structure (SMILES)	activation [1]	Potency [2]	Potency [3]	Potency [4]	Potency [1]
c1ccc(Nc2nc3c(s2)CCCc2[nH]ncc2-3)nc1	8.59%	inactive	inactive	inactive	
CCO[C@H]1CN(C2CCC(O)(c3ccc4c(c3)OCO4)CC2)C[C@@H]1NC(=O)CNC(=O)c1cccc(C(F)(F)F)c1 (stereo partly specified)	10.5%	inactive	inactive	inactive	
CCOc1nc2cccc(C(=O)O)c2n1Cc1ccc(-c2ccccc2-c2noc(=O)[nH]2)cc1	0.955%	inactive	inactive	inactive	
COc1ccc(-c2nc(-c3cc(C(F)(F)F)cc(C(F)(F)F)c3)n(Cc3ccc(C(N)=O)cc3)c2-c2ccc(OC)cc2)cc1	-11%	inactive	inactive	inactive	
Cc1ccc(COC(=O)N2CC[C@@H](CNc3ncccn3)[C@@H](F)C2)cc1	1.91%	inactive	inactive	inactive	
Cc1cccc2c1CC[C@H](CN1CCC(c3c(Cl)cccc3Cl)CC1)C[C@@H]2O	11.9% and -7.16%	inactive	inactive	inactive	
O=C(NCc1ccccc1)c1ccc2c(=O)n(-c3cccc(C(F)(F)F)c3)c(=S)[nH]c2c1	-9.55%	inactive	inactive	inactive	
COc1ccc2[nH]c3c(-c4cccc5ccccc45)nccc3c2c1		inactive	inactive	inactive	26.9 µM (active)
Cc1cc(N2CCN([C@@H]3CN[C@H](C(=O)N4CCSC4)C3)CC2)n(-c2ccccc2)n1	-1.91%	inactive	inactive	inactive	
NS(=O)(=O)c1ccc(N2CCN(CC[C@@H]3OCCc4ccccc43)CC2)cc1	16.7%	inactive	inactive	inactive	
COc1cnc(-n2cnc(C)n2)c2[nH]cc(C(=O)C(=O)N3CCN(C(=O)c4ccccc4)CC3)c12	3.34%	inactive	inactive	inactive	
Cn1c(=O)cc(N2CCCC(N)C2)n(Cc2cc(F)ccc2C#N)c1=O (stereo unspecified)	-2.86%	inactive	inactive	inactive	
FC(F)(F)c1nnc2c(Sc3ccccc3)nc3ccc(Cl)cc3n12	29.1%	inactive	inactive	inactive	
Nc1nc2c(c(N3CCNCC3)n1)CCC1=C2[C@@H]2CCCC[C@@H]2O1	-18.1%	inactive	inactive	inactive	
CN1CCOC(c2ccccc2)c2ccccc2C1 (stereo unspecified)	0.837% and 6.21%	inactive	inactive	inactive	
CNC(=O)c1ccc2c(c1)CCO[C@H]2CCN1CCN(c2ccc(C(N)=O)cc2)CC1	8.11%	inactive	inactive	inactive	
OC(CC1c2ccccc2-c2cncn21)C1CCCCC1 (stereo unspecified)	-7.16%	inactive	inactive	inactive	
C[C@H](Oc1cc(-c2cnn(C3CCNCC3)c2)cnc1N)c1c(Cl)ccc(F)c1Cl	14.8%	inactive	inactive	inactive	
Cc1cc(-c2nncc3c(C(C)(C)C)c(OCc4ncnn4C)nn23)no1	6.68%	inactive	inactive	inactive	
CC(=O)NC[C@H]1CN(c2ccc(N3CCSCC3)c(F)c2)C(=O)O1	0%	inactive	inactive	inactive	

Structure (SMILES)	activation [1]	Potency [2]	Potency [3]	Potency [4]	Potency [1]
COc1ccc([C@@H]2N[C@H](C(=O)O)Cc3c2[nH]c2ccccc32)cc1CN1CCN(c2ccccc2F)CC1	26.7%	inactive	inactive	inactive	
COc1ccc(C2(CNC(=O)c3ccc(NC(=O)c4ccco4)cc3)CCOCC2)cc1	5.25%	inactive	inactive	inactive	
O=C1COc2nccc(-c3ccccc3F)c2CN1Cc1cc(C(F)(F)F)cc(C(F)(F)F)c1	-4.77%	inactive	inactive	inactive	
CCCn1c(=O)c2[nH]c(-c3ccc(OCC(=O)O)cc3)nc2n(CCC)c1=O	-5.73%	inactive	inactive	inactive	
CCOc1ccc(C(Nc2ccccn2)c2ccc3ccc(C)nc3c2O)cc1C (stereo unspecified)	19.6%	inactive	inactive	inactive	
CN1CCN(C2=Nc3ccccc3Nc3ccc(Cl)cc32)CC1	8.59%	inactive	inactive	inactive	
C[C@@H]1C(=O)O[C@H]2CC34[C@H]5C[C@@H](C(C)(C)C)C36[C@@H](OC(=O)[C@@H]6O)OC4(C(=O)O5)[C@]21O (stereo partly specified)	-10%	inactive	inactive	inactive	
CC1(C)CC(NC(=O)C(=O)Nc2ccc(Br)cc2)CC(C)(C)N1		inactive	inactive	inactive	13.5 µM (active)
O=C(COc1ccc2ccccc2c1Br)Nc1cccnc1	-15.8%	inactive	inactive	inactive	
CC(C)N(CCCCOCC(=O)NS(C)(=O)=O)c1cnc(-c2ccccc2)c(-c2ccccc2)n1	-4.77%	inactive	inactive	inactive	
CC(c1ncncc1F)C(O)(Cn1cncn1)c1ccc(F)cc1F (stereo unspecified)	0.477%	inactive	inactive	inactive	
CC(C)(F)CC(NC(c1ccc(-c2ccc(S(C)(=O)=O)cc2)cc1)C(F)(F)F)C(=O)NC1(C#N)CC1 (stereo unspecified)	-1.43%	inactive	inactive	inactive	
CC1=C(C(=O)Nc2cc(Cl)ccc2Cl)C(c2ccco2)C2=C(CCCC2=O)N1 (stereo unspecified)	17.7%	inactive	inactive	inactive	
COC(=O)c1ccc2c(c1)[nH]c1ncnc(NCCCN3CCCCC3)c12	0.477%	inactive	31.6 µM (active)	inactive	
CC(C)(C)NCC(O)COc1cccc2c1CCCC2=O (stereo unspecified)	-7.64%	inactive	inactive	inactive	
O=C1CC[C@@H](C(=O)N2CSC[C@H]2C(=O)O)N1 ([pGlu]-[Thz]-OH)	1.43%	inactive	inactive	inactive	
CCCN1CCC[C@@H](c2cccc(S(C)(=O)=O)c2)C1	-7.64%	inactive	inactive	inactive	
O=C(O)CCc1ccc(NCc2cccc3c2CCCN3CCOc2ccccc2)cc1F	2.39%	inactive	inactive	inactive	
CC1(C(=O)Nc2ccc(F)nc2)CCCN1c1nc(Nc2cc(C3CC3)[nH]n2)c2cccn2n1 (stereo unspecified)		inactive	inactive	inactive	30.1 µM (active)
O=C(O)c1cc(-c2ccccc2)nc2ccccc12	-7.34% and -10% and -1.43%	inactive	inactive	inactive	

Structure (SMILES)	activation [1]	Potency [2]	Potency [3]	Potency [4]	Potency [1]
O=C(NS(=O)(=O)c1ccc(Br)s1)c1ccc(Cl)cc1Cl	-12.4%	inactive	inactive	inactive	
CC(C)Oc1ccc(-c2cnc3c(-c4ccnc5ccccc45)cnn3c2)cc1	-6.21%	inactive	inactive	inactive	
O=C(CC1NCCC[C@H]1O)Cn1cnc2cc(Br)c(Cl)cc2c1=O (stereo partly specified)	5.25%	inactive	inactive	inactive	
COc1ccc(N2CCOCC2)c2sc(NC(=O)N3CCC(C)(O)CC3)nc12	-5.25%	inactive	inactive	inactive	
Cc1cc(C)c(-n2cc(C)c3c(Cl)nc(C)nc32)c(C)c1	-3.82%	inactive	inactive	inactive	
Cc1[nH]c2ccccc2c1CCNC(=O)c1cccs1	-18.1%	inactive	inactive	inactive	
C=CC(=O)N1CCN(C(=O)c2cc(-c3cc(Cl)ccc3Cl)c(Cl)cc2OC)CC1	-7.64%	inactive	inactive	inactive	
Cc1cc(C)c(S(=O)(=O)N(Cc2ccc(-c3cccc(S(C)(=O)=O)c3)cc2)Cc2ccc(C(F)(F)F)o2)c(C)c1	-0.955%	inactive	inactive	inactive	
Cc1ccc(C)c(OCCn2cc(C(=O)O)c3ccccc32)c1	7.16%	inactive	inactive	inactive	
COc1ccc(Oc2cc(C)c(-c3csc(NC(=O)c4ccncc4)n3)c(C)c2)cc1	11%	inactive	inactive	inactive	
CN1CC2CN(c3ccc4oc5ccccc5c(=O)c4c3)CC2C1 (stereo unspecified)	0.955%	inactive	inactive	inactive	
Cc1c(C2=CCN(C(=O)N(C)C(C)C)CC2)nnn1-c1cccnc1F	-9.55%	inactive	inactive	inactive	
COc1cc(Nc2nc3ccccc3nc2NS(=O)(=O)c2cccc(NC(=O)c3ccc(C)c(OC)c3)c2)cc(OC)c1	10%	inactive	inactive	inactive	
CC(=O)[C@H]1CC[C@H]2[C@@H]3C=CC4=CC(=O)CC[C@@]4(C)[C@@H]3CC[C@]12C	-8.47% and 12.4%	inactive	inactive	inactive	
COc1ccncc1C(=O)NC(=O)Nc1ccc(-c2ccccc2)c(C(F)(F)F)c1	-0.477%	inactive	inactive	inactive	
O=C(Nc1ccn(Cc2ccc(O)cc2C(F)(F)F)n1)c1c(F)cccc1F	-13.4%	inactive	inactive	inactive	
CCC(C(C)O)n1ncn(-c2ccc(N3CCN(c4ccc(OCC5COC(Cn6cncn6)(c6ccc(F)cc6F)C5)cc4)CC3)cc2)c1=O (stereo unspecified)	5.25%	inactive	inactive	inactive	
CC(C)(C)c1ccc(-c2nc3c(N4CCN(Cc5ccc6nccnc6c5)CC4)cccc3[nH]2)cc1	-2.86%	inactive	inactive	inactive	
CC[C@H](C(=O)Nc1ccccc1N1CCCC1)c1ccccc1	2.86%	inactive	inactive	inactive	
